Assay results from PubChem BioAssay (Tox21).
Records with an inconclusive call do not appear. Activity calls are given as the source filed them. Unless noted, calls come from the whole dose curve.

What was measured:
[1] = qHTS assay to identify small molecule agonists of the sonic hedgehog signaling (Shh) pathway (AID 1259368);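 note: NIH/3T3-derived 3T3Gli1-Luc cells carrying a stable Gli1-driven firefly luciferase reporter; series mostly up to about 92 µM; nearly all actives have a fitted effect of over 15% in size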
How it was run: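 Luminescent signal was taken as a measure of Gli1-controlled luciferase expression in stably transfected NIH/3T3-derived cells that had been treated for 24 hr with compounds delivered in DMSO.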

[2] = qHTS assay to identify small molecule antagonists of the sonic hedgehog signaling (Shh) pathway (AID 1259369); note: nearly all actives have a fitted effect of over 45% in size; note: potency is the fitted concentration of half-maximal effect
How it was run: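 Screening used 3T3Gli1-Luc cells at 2,000 per well, compounds delivered in DMSO, and conditioned medium as agonist stimulus; plates incubated 24hr at 37 C and 5% CO2 before a 30min luciferase step.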

[3] = qHTS assay to identify small molecule agonists of the androgen receptor (AR) signaling pathway in the presence of an antagonist - cell viability counter screen (AID 1259379; active = well fitted curve in the direction sought with a large enough effect in the repeat runs; an effect the other way counts as inactive or inconclusive; note: nearly all actives have a fitted effect of over 25% in size; note: potency is the fitted concentration of half-maximal effect)
How it was run: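 In MDA-kb2 cells (human breast carcinoma, MMTV-luciferase), compounds at 15 concentrations plus 3.0uM nilutamide; 16 hr, 37C, 0% CO2; CellTiter-Fluor fluorescence read for viability.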

[4] = qHTS assay to identify small molecule agonists of the estrogen receptor beta (ER-beta) signaling pathway - cell viability counter screen (AID 1259380; active = well fitted curve in the direction sought with a large enough effect in the repeat runs; an effect the other way counts as inactive or inconclusive; note: nearly all actives have a fitted effect of over 30% in size; note: potency is the fitted concentration of half-maximal effect)
How it was run: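 Viability of ER-beta-UAS-bla HEK293T cells was determined by CellTiter-Glo luminescence following 16 hr treatment with test compounds at 37C.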

[5] = qHTS assay to identify small molecule antagonists of the estrogen receptor beta (ER-beta) signaling pathway - cell viability counter screen (AID 1259382; active = well fitted curve in the direction sought with a large enough effect in the repeat runs; an effect the other way counts as inactive or inconclusive; note: nearly all actives have a fitted effect of over 55% in size; note: potency is the fitted concentration of half-maximal effect)
How it was run: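 Tox21 10K library tested in qHTS format on ER-beta-bla HEK293T cells stimulated with 1nM E2; 16 hr treatment at 37C. Same-well CellTiter-Glo luminescence served as the cell viability measure.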

[6] = qHTS assay to identify small molecule agonists or antagonists of the thyroid stimulating hormone receptor (TSHR) signaling pathway - wild type cell line counter screen (AID 1259384)
How it was run: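 Wild-type Hek293 cells, 800/well, 18 h at 37C, then compound with Ro20-1724 for 30 min RT. cAMP by HTRF (cAMP-d2/anti-cAMP cryptate), 1 h RT, fluorescence read. 15 concentrations, triplicates.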

[7] = molecular target: Estrogen receptor (Homo sapiens) (UniProt P03372); assay: qHTS assay to identify small molecule agonists of the estrogen receptor alpha (ER-alpha) signaling pathway in the presence of an antagonist (AID 1259383); note: top concentration of the series differs between compounds; nearly all actives have a fitted effect of over 15% in size
How it was run: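 In VM7Luc4E2 cells, 4,000 per well, compounds at 15 concentrations were co-incubated 22hr at 37C with 10.0nM final ICI-182,780. Luminescence from the stably transfected 4×ERE-luciferase reporter was recorded 30min after ONE-Glo addition.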

[8] = molecular target: Androgen receptor (Homo sapiens) (UniProt P10275); assay: qHTS assay to identify small molecule agonists of the androgen receptor (AR) signaling pathway in the presence of an antagonist (AID 1259381); note: nearly all actives have a fitted effect of over 15% in size
How it was run: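 Here, 15-concentration compound series were pin-transferred onto MDA-kb2 MMTV-luciferase cells already dosed with nilutamide (3.0uM final). After 16hr at 37C, ONE-Glo was added and luminescence read 30min later at room temperature.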

Measured: Potency

Estrogen receptor (Homo sapiens), sequence (P03372 whole entry, looked up): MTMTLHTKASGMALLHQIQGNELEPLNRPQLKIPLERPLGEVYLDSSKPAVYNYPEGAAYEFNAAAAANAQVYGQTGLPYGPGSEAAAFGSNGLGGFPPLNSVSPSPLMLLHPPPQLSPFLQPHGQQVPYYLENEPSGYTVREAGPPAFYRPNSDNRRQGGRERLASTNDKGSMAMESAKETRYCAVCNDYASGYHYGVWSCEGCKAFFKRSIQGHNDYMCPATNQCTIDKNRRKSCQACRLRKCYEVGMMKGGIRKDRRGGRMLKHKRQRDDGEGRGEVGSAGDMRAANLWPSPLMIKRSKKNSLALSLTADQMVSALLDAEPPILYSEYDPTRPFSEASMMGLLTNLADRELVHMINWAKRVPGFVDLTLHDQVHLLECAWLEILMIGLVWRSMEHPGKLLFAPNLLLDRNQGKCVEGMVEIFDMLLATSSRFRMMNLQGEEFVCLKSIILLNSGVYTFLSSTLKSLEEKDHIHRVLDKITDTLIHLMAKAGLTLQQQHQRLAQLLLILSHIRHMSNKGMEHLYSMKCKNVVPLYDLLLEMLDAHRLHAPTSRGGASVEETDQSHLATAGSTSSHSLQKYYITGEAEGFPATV
Androgen receptor (Homo sapiens), sequence (P10275 whole entry, looked up): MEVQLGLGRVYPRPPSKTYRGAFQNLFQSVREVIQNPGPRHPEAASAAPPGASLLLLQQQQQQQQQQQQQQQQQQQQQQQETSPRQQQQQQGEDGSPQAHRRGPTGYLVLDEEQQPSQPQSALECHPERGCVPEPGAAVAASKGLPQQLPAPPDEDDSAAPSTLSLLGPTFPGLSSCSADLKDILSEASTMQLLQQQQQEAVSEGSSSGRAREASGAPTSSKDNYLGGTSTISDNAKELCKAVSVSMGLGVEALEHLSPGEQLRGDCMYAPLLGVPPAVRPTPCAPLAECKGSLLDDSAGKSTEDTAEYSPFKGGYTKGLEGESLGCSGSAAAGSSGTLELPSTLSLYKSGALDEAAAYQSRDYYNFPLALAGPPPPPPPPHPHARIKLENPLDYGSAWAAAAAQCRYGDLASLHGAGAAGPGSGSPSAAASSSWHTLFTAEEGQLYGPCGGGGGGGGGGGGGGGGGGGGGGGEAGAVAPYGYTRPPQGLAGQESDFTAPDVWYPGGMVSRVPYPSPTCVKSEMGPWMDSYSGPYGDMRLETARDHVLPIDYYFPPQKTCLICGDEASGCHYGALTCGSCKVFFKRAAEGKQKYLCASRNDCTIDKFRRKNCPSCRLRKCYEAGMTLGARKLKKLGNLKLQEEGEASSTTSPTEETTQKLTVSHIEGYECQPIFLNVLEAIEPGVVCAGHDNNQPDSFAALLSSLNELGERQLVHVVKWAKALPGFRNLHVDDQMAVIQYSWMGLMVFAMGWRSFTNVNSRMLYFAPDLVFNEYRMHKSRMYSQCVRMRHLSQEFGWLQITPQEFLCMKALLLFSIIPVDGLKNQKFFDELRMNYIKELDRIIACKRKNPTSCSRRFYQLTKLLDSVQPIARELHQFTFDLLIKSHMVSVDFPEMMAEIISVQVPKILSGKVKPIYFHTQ

Oc1cccc(Nc2ccccc2)c1
not listed: [7] | [8]
inactive: all other assays above

CCCCCC#CC(=O)OC
not listed: [4] | [8]
inactive: all other assays above

CN1C(=O)N(c2ccccc2Br)Cc2cnc(Nc3ccc4c(c3)OCC(CO)O4)nc21 (configuration not stated)
inactive: [1] | [6]
active: [2] 6.86 µM | [3] 61.1 µM | [4] 34.4 µM | [5] 38.6 µM

CC(C)C[C@H](NC(=O)[C@H](CCc1ccccc1)NC(=O)CN1CCOCC1)C(=O)N[C@@H](Cc1ccccc1)C(=O)N[C@@H](CC(C)C)C(=O)[C@@]1(C)CO1
active: [2] 0.0119 µM | [3] 1.19 µM | [4] 0.266 µM
inactive: [1] | [7] | [6]

CCC(C)COC(C)=O (configuration not stated)
not listed: [8]
inactive: all other assays above

N#[N+]c1ccc2c(S(=O)(=O)[O-])cccc2c1O
inactive: [1] | [2] | [4] | [5] | [7]

CC(C)COCC(CN(Cc1ccccc1)c1ccccc1)N1CCCC1 (configuration not stated)
inactive: [1]
active: [2] 26.6 µM | [3] 26.6 µM | [4] 29.8 µM | [5] 21.1 µM

N#CCCN(CCO)CCO
not listed: [8]
inactive: all other assays above

Cc1cccc(O)c1N
inactive: [1] | [3] | [6]
active: [2] 15.5 µM

Cc1ccc(OC(=O)c2ccccc2O)cc1
inactive: [1] | [2] | [3] | [4] | [5]

CCOC(=O)c1ccc(O)c(O)c1
active: [2] 29.8 µM
not listed: [8]
inactive: all other assays above

CC(=O)NC1(c2cccc(F)c2)CCN(CC[C@@]2(c3ccc(Cl)c(Cl)c3)CN(c3ccccc3)C(=O)CO2)CC1
inactive: [1] | [7] | [6]
active: [2] 24.4 µM | [4] 24.4 µM | [5] 21.7 µM

O=C=Nc1ccc(Cl)c(Cl)c1
active: [4] 47.8 µM
not listed: [5] | [8]
inactive: all other assays above

Oc1ccc(Cl)c2cccnc12
active: [2] 0.596 µM
not listed: [4]
inactive: all other assays above

COc1cc(Nc2c(C#N)cnc3cc(OCCCN4CCN(C)CC4)c(OC)cc23)c(Cl)cc1Cl
active: [2] 13.3 µM | [4] 33.5 µM
inactive: [1] | [5] | [6]

CCOC(=O)[C@H](CCc1ccccc1)N[C@@H](C)C(=O)N(CC(=O)O)C1Cc2ccccc2C1
inactive: [1] | [2] | [3] | [7]
active: [4] 6.68 µM | [5] 11.9 µM

CC(C)c1nc(CN(C)C(=O)N[C@H](C(=O)N[C@@H](Cc2ccccc2)C[C@H](O)[C@H](Cc2ccccc2)NC(=O)OCc2cncs2)C(C)C)cs1
active: [4] 15 µM
inactive: [1] | [2] | [7] | [6]

OCCN1CCN(CCCN2c3ccccc3Sc3ccc(Cl)cc32)CC1
inactive: [1] | [7] | [6]
active: [2] 11.9 µM | [4] 23.7 µM | [5] 13.3 µM

O=[N+]([O-])c1ccc(Nc2ccc(Nc3ccccc3)c(S(=O)(=O)O)c2)c([N+](=O)[O-])c1
inactive: [1] | [2] | [4] | [5] | [6]

CC1(C)S[C@@H]2[C@H](NC(=O)C(c3ccccc3)S(=O)(=O)O)C(=O)N2[C@H]1C(=O)O (some centres not stated)
not listed: [3] | [8]
inactive: all other assays above

O=C(/C=C/c1ccc(O)c(O)c1)O[C@@H]1C[C@@](OC(=O)/C=C/c2ccc(O)c(O)c2)(C(=O)O)C[C@@H](O)[C@@H]1O
not listed: [8]
inactive: all other assays above

O=[N+]([O-])c1cc(C2CCCCC2)c(O)c([N+](=O)[O-])c1
active: [2] 1.08 µM | [3] 24.3 µM
inactive: all other assays above

CNC(=O)c1cnn(-c2nc(N)c3ncn([C@@H]4O[C@H](CO)[C@@H](O)[C@H]4O)c3n2)c1
inactive: [1] | [2] | [4] | [7] | [6]

CCOC(=O)/C=C/C(=O)OCC
not listed: [4] | [8]
inactive: all other assays above

O=C(OCC(O)CO)c1ccccc1Nc1ccnc2cc(Cl)ccc12 (configuration not stated)
inactive: [1] | [3] | [8] | [7]
active: [2] 7.5 µM

Brc1cc2ccccc2c2ccccc12
inactive: [1] | [2] | [5] | [7]
active: [4] 30.9 µM

Cc1ccco1
not listed: [8]
inactive: all other assays above

N#CCc1ccc(Cl)cc1Cl
not listed: [8]
inactive: all other assays above

CN1CCCC(n2nc(Cc3ccc(Cl)cc3)c3ccccc3c2=O)CC1 (configuration not stated)
active: [2] 2.66 µM | [4] 26.6 µM
inactive: [1] | [7] | [6]

O=C(O)c1cccc(-c2noc(-c3ccccc3F)n2)c1
active: [2] 0.237 µM | [4] 26.6 µM
inactive: [1] | [3] | [6]

CC(CO)CO
not listed: [8]
inactive: all other assays above

CC(=O)Oc1ccc([N+](=O)[O-])cc1CCl
active: [3] 30.6 µM
not listed: [8]
inactive: all other assays above

NC(=O)c1ccncc1
not listed: [7]
inactive: all other assays above
